Data published in PubChem BioAssay (Tox21).
Several values for one entry are separate records, joined by “and”; a condition that tells them apart may be missing. Equal values may be shown once. Results filed as inconclusive are left out. Entries that show only a call come without a potency. Activity calls are given as the source filed them. Unless noted, calls follow the shape of the dose curve; as a rule, active = well fitted curve in the direction sought with a large enough effect in the repeat runs; inconclusive = weak or mixed curves; inactive = no such curve, though single readings can be large; an effect the other way counts as inactive or inconclusive.

Tests used:
[1] = A CellTox Green Cytotoxicity Assay to monitor cytotoxicity in HepG2 cells - 8 hour (AID 1224890); also: nearly all actives have a fitted effect of over 45% in size
Outline: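 First, HepG2 cells (600/well) mixed with reagent were plated; second, after 5 h at 37 C they received compounds via pintool; third, fluorescence was measured at 0 h through 40 h at 8 h intervals.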

[2] = qHTS assay to identify small molecule antagonists of the estrogen receptor alpha (ER-alpha) signaling pathway using the BG1 cell line in the presence of 0.1 nM 17-beta-estradiol - cell viability counter screen (AID 1259241); also: nearly all actives have a fitted effect of over 40% in size
Outline: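 Following 5 days in phenol red-free medium with charcoal-stripped serum, VM7Luc4E2 cells received test compounds alongside 0.1 nM 17beta-estradiol (final) at 37C for 22 hr. Live cells were then quantified via protease-substrate fluorescence.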

[3] = qHTS assay to identify small molecule antagonists of the androgen receptor (AR) signaling pathway using the MDA cell line in the presence of 0.5 nM R1881 - cell viability counter screen (AID 1259242); also: nearly all actives have a fitted effect of over 45% in size
Outline: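 qHTS format. MDA-kb2 (MMTV-luc, AR/GR responsive) + cpd + 0.5 nM R1881 final, 16 hr 37C/0% CO2 → CellTiter-Fluor 30 min → fluorescence intensity.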

[4] = molecular target: Estrogen receptor (Homo sapiens) (UniProt P03372); assay: qHTS assay to identify small molecule antagonists of the estrogen receptor alpha (ER-alpha) signaling pathway using the BG1 cell line in the presence of 0.1 nM 17-beta-estradiol (AID 1259244); also: nearly all actives have a fitted effect of over 50% in size
Outline: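 Reporter is a stably transfected luciferase under four estrogen responsive elements in VM7Luc4E2 cells expressing native full-length ER-alpha; inhibition of 0.1 nM (final) 17beta-estradiol-driven signal over 22 h is read by luminescence.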

[5] = qHTS assay to identify small molecule phospholipidosis (PLD) inducers (AID 1259344; active = well fitted curve in the direction sought with a large enough effect; an effect the other way counts as inactive or inconclusive)
Outline: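 Read-out is LipidTOX Red fluorescence (ex 595/em 615) imaged in HepG2 cells after 24 h compound exposure at 37 C, with Hoechst nuclear counterstain (ex 352/em 461) allowing per-cell normalisation.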

[6] = qHTS assay to identify small molecule HDAC inhibitors (AID 1259364);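 also: wild-type HCT-116 cells with endogenous class I/II HDAC activity; top concentration of the series differs between compounds; nearly all actives have a fitted effect of over 45% in size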
Outline: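 Quantitative high-throughput format: overnight-seeded HCT-116 cells got compounds for 2 hr at 37C; HDAC-Glo I/II reagent added, 30 min RT, luminescence measured.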

[7] = qHTS assay to identify small molecule HDAC inhibitors - cell viability counter screen (AID 1259365); also: series mostly up to about 92 µM; nearly all actives have a fitted effect of over 50% in size
Outline: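 HCT-116 wild-type, overnight attachment; 2hr drug exposure, 37C; CellTiter-Glo luminescent ATP readout after 30min RT.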

[8] = qHTS assay to identify small molecule agonists of the sonic hedgehog signaling (Shh) pathway - cell viability counter screen (AID 1259366); also: nearly all actives have a fitted effect of over 50% in size
Outline: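 Compounds in DMSO were pin-transferred onto 3T3 Gli1-Luc cells that had settled 4hr; plates then stood 24hr at 37C and 5% CO2. One hour before the end, CellTiter-Fluor was added and fluorescence recorded.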

[9] = qHTS assay to identify small molecule antagonists of the sonic hedgehog signaling (Shh) pathway - cell viability counter screen (AID 1259367); also: nearly all actives have a fitted effect of over 55% in size
Outline: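 Fluorescence read-out (CellTiter-Fluor, 1 hr at 37C) taken after 23 hr compound treatment of 3T3 Gli1-Luc cells stimulated with conditioned medium. Cells were seeded at 2,000 per well and pre-incubated 4 hr.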

[10] = qHTS assay to identify small molecule antagonists of the sonic hedgehog signaling (Shh) pathway (AID 1259369; calls by dose curve; also: nearly all actives have a fitted effect of over 45% in size; also: potency is read from the fitted curve at half-maximal effect)
Outline: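 Stable Gli1-Luc reporter NIH/3T3 clone; quantitative HTS in stimulated mode with conditioned medium. Luminescence measured after 24hr compound treatment at 37 C.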

[11] = qHTS assay to identify small molecule agonists of the androgen receptor (AR) signaling pathway in the presence of an antagonist - cell viability counter screen (AID 1259379);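 also: MDA-kb2 human breast cancer cells carrying an MMTV luciferase reporter; series mostly up to about 92 µM; nearly all actives have a fitted effect of over 25% in size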
Outline: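 Nilutamide-containing (3.0uM final) MDA-kb2 cultures, 3,000 cells/well, were treated with compounds across 15 concentrations. After 16 hr at 37C with no CO2, cell viability was determined by CellTiter-Fluor fluorescence in the luciferase assay wells.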

[12] = qHTS assay to identify small molecule agonists of the estrogen receptor beta (ER-beta) signaling pathway - cell viability counter screen (AID 1259380); also: nearly all actives have a fitted effect of over 30% in size
Outline: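 Steps: plate ER-beta-UAS-bla HEK293T cells, rest 6 hr; add compounds in DMSO; incubate 16 hr at 37C, 5% CO2; add FRET substrate 2 hr; add CellTiter-Glo, wait 30 min at room temperature; read luminescence.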

[13] = molecular target: Estrogen receptor (Homo sapiens) (UniProt P03372); assay: qHTS assay to identify small molecule agonists of the estrogen receptor alpha (ER-alpha) signaling pathway in the presence of an antagonist (AID 1259383; calls by dose curve; also: top concentration of the series differs between compounds; nearly all actives have a fitted effect of over 15% in size)
Outline: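 Readout was ERE-driven luciferase luminescence in VM7Luc4E2 cells, which express full-length ER-alpha endogenously. Compounds were tested at 15 concentrations for 22hr alongside 10.0nM ICI-182,780 (final concentration).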

[14] = qHTS assay to identify small molecule antagonists of the estrogen receptor beta (ER-beta) signaling pathway - cell viability counter screen (AID 1259382); also: series mostly up to about 92 µM; nearly all actives have a fitted effect of over 55% in size
Outline: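 Viability is scored by CellTiter-Glo luminescence (30 min, room temperature) in ER-beta-UAS-bla HEK293T wells already read for reporter fluorescence. Compound exposure lasts 16 hr at 37C alongside 1nM 17-beta-estradiol in charcoal-stripped serum medium.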

[15] = molecular target: Androgen receptor (Homo sapiens) (UniProt P10275); assay: qHTS assay to identify small molecule antagonists of the androgen receptor (AR) signaling pathway using the MDA cell line in the presence of 0.5 nM R1881 (AID 1259243); also: nearly all actives have a fitted effect of over 50% in size
Outline: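 Antagonist mode quantitative HTS in MDA-kb2 MMTV-luciferase cells, agonist R1881 at 0.5 nM final, 16 hr exposure at 37C and 0% CO2, luminescent detection.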

[16] = qHTS assay to identify small molecule agonists of the sonic hedgehog signaling (Shh) pathway (AID 1259368; calls by dose curve;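 also: NIH/3T3-derived 3T3Gli1-Luc cells carrying a stable Gli1-driven firefly luciferase reporter; series mostly up to about 92 µM; nearly all actives have a fitted effect of over 15% in size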)
Outline: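 Quantitative high-throughput format using a Gli1-driven firefly luciferase reporter line derived from NIH/3T3 cells. After a 24 hr compound treatment at 37 C and 5% CO2, luminescence reported Gli1 response element activity.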

[17] = molecular target: Estrogen receptor beta (Homo sapiens) (UniProt Q92731); assay: qHTS assay to identify small molecule agonists of the estrogen receptor beta (ER-beta) signaling pathway (AID 1259377; active = well fitted activation curve with a large enough effect in the signal ratio in the repeat runs, not every such curve was filed as active; the % refers to the signal ratio)
Outline: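 qHTS in ER-beta-UAS-bla HEK293T cells: 6 hr settling, then 16 hr compound at 37C, then LiveBLAzer substrate 2 h at RT before fluorescence reading.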

[18] = molecular target: Estrogen receptor beta (Homo sapiens) (UniProt Q92731); assay: qHTS assay to identify small molecule antagonists of the estrogen receptor beta (ER-beta) signaling pathway (AID 1259378; active = well fitted inhibition curve with a large enough effect in the signal ratio in the repeat runs, not every such curve was filed as active; the % refers to the signal ratio)
Outline: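 ER-beta-UAS-bla HEK293T cells in 2% charcoal-stripped FBS medium treated with compound plus 1nM final 17-beta-estradiol for 16 hr at 37C. Beta-lactamase reporter read by FRET substrate fluorescence after 2 hours at room temperature.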

[19] = molecular target: Androgen receptor (Homo sapiens) (UniProt P10275); assay: qHTS assay to identify small molecule agonists of the androgen receptor (AR) signaling pathway in the presence of an antagonist (AID 1259381; calls by dose curve; also: nearly all actives have a fitted effect of over 15% in size)
Outline: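 Reporter-gene luminescence from MDA-kb2 cells exposed 16hr at 37C (0% CO2) to 15-point compound titrations with 3.0uM final nilutamide as AR antagonist.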

[20] = qHTS assay to identify small molecule agonists or antagonists of the thyroid stimulating hormone receptor (TSHR) signaling pathway - wild type cell line counter screen (AID 1259384; calls by dose curve)
Outline: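 Wild-type Hek293 cells, 800/well, 18 h at 37C, then compound with Ro20-1724 for 30 min RT. cAMP by HTRF (cAMP-d2/anti-cAMP cryptate), 1 h RT, fluorescence read. 15 concentrations, triplicates.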

Androgen receptor (Homo sapiens), sequence (P10275 whole entry, looked up): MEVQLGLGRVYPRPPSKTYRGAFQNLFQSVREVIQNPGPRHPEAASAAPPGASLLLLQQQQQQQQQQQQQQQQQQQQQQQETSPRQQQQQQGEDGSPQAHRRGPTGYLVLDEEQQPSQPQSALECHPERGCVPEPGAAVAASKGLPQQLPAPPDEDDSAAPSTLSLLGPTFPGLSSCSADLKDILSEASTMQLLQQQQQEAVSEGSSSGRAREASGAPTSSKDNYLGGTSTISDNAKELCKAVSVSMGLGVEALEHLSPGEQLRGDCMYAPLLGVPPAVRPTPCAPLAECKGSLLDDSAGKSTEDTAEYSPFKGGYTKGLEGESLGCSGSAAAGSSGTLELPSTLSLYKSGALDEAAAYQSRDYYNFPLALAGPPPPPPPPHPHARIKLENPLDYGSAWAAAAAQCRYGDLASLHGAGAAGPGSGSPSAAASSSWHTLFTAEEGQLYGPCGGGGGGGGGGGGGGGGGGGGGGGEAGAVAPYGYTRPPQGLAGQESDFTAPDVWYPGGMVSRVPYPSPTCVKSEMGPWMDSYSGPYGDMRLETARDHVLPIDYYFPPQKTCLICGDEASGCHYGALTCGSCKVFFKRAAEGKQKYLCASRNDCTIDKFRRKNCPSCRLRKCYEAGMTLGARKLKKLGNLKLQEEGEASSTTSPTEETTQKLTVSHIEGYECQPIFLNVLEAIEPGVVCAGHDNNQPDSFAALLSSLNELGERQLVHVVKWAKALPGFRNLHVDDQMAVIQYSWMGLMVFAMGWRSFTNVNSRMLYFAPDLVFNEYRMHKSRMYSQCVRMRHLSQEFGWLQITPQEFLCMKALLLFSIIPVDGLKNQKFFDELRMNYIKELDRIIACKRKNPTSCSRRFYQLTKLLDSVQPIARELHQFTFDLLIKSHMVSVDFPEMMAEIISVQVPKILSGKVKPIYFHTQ
Estrogen receptor beta (Homo sapiens), sequence (Q92731 whole entry, looked up): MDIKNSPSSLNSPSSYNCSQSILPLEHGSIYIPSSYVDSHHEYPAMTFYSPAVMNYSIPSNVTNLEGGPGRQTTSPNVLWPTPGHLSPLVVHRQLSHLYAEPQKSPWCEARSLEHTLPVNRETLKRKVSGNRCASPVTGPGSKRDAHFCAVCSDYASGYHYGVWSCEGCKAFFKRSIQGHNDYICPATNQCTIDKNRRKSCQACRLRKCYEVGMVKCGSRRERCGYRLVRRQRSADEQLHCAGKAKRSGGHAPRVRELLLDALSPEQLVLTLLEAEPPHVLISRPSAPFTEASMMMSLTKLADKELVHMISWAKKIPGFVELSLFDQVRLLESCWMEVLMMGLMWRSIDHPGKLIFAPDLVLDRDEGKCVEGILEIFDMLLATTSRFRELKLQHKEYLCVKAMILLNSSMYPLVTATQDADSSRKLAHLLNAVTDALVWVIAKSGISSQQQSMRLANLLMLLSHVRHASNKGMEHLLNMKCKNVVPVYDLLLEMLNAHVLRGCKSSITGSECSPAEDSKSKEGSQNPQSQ
Estrogen receptor (Homo sapiens), sequence (P03372 whole entry, looked up): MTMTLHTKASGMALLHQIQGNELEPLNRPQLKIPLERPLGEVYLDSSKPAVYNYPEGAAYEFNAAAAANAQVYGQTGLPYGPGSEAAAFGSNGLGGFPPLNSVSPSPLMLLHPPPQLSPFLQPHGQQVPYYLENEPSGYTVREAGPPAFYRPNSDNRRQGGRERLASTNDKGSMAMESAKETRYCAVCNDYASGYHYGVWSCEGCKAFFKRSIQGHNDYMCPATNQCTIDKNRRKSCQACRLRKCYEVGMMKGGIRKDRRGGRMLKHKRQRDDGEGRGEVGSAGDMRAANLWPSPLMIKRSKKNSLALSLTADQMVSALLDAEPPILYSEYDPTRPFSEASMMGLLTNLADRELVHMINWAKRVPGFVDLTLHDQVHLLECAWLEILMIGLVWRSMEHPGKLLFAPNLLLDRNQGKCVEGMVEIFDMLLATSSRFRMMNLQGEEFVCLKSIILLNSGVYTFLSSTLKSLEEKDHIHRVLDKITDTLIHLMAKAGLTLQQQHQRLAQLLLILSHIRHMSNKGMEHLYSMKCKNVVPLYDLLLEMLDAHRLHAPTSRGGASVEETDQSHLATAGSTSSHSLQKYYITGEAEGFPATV

| SMILES | Potency [1] | outcome [2] | outcome [3] | Potency [4] | Potency [5] | Potency [6] | outcome [7] | Potency [8] | Potency [9] | Potency [10] | Potency [11] | Potency [12] | outcome [13] | outcome [14] | Potency [15] | outcome [16] | Potency [17] | outcome [18] | outcome [19] | outcome [20] |
| --- | --- | --- | --- | --- | --- | --- | --- | --- | --- | --- | --- | --- | --- | --- | --- | --- | --- | --- | --- | --- |
| CNC(=O)Oc1cccc2ccccc12 | inactive | inactive | inactive | inactive | inactive | inactive | inactive | inactive | inactive | 12.1 µM (active) and 9.44 µM (active) | inactive | inactive | inactive | – | – | – | – | – | – | – |
| O=C(O)Cc1ccccc1 | inactive | inactive | inactive | inactive | inactive | inactive | inactive | inactive | inactive | inactive | inactive | inactive | inactive | inactive | – | – | – | – | – | – |
| CNC(=O)O/N=C(\SC)C(=O)N(C)C | inactive | inactive | inactive | inactive | – | inactive | inactive | inactive | inactive | inactive | – | inactive | inactive | inactive | inactive | inactive | inactive | inactive | inactive | inactive |
| O=C(O)CCCc1ccc(N(CCCl)CCCl)cc1 | inactive | inactive | inactive | inactive | inactive | inactive | inactive | inactive | inactive | inactive | inactive | inactive | inactive | inactive | – | – | – | – | – | – |
| COc1nc(NC(C)C)nc(NC(C)C)n1 | inactive | inactive | inactive | inactive | – | inactive | inactive | inactive | inactive | – | inactive | inactive | inactive | – | – | – | inactive | inactive | – | – |
